Values joined by “and” are separate entries in the source; they are usually repeats but may differ in a detail not shown here. Equal values may be shown once. The source holds several records for some structures; these can differ, active in one and inactive in another. Active and inactive are the calls of the source. Rule for the calls: active = hit-call score of the fitted dose curve at least 0.9, where 1 is the maximum; inactive = score below 0.9.
How the values were obtained:
[1] = ATG_M_32_CIS: Attagene CIS-FACTORIAL HepG2 Assay for M32 Transcription Factor (Internal Marker) (AID 2282949); conditions: HepG2 Attagene cis-factorial M32 reporter, mRNA; actives raise or lower the signal;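 note: background control marker of the multiplexed CIS panel rather than a real target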
Outline: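 Fluorescent capillary electrophoresis peaks of HpaI-digested, FAM-labelled RT-PCR reporter products give the signal. Source: transiently transfected human liver HepG2 cells, 24 h after chemical dosing; bidirectional fitting against DMSO.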

[2] = ATG_M_06_CIS: Attagene CIS-FACTORIAL HepG2 Assay for M06 Transcription Factor (Internal Marker) (AID 2282950); conditions: HepG2 Attagene CIS-FACTORIAL M06 internal marker reporter; actives raise or lower the signal
Outline: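 HepG2 cells transiently transfected with cis-regulated multiple reporter transcription units were exposed to chemical for 24 h; reporter mRNA was quantified by RT-PCR, 6-FAM primer labelling, HpaI digestion and capillary electrophoresis, fitted bidirectionally against DMSO.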

[3] = biological target: Hypoxia-inducible factor 1-alpha (Homo sapiens) (UniProt Q16665); experiment: ATG_HIF1a_CIS: Attagene CIS-FACTORIAL HepG2 Assay for human Hypoxia Inducible Factor 1 (HIF1A) (AID 2282951); conditions: HepG2 Attagene cis-factorial HIF1a reporter transcription; actives raise or lower the signal
Outline: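 Measures endogenous transcription-factor activity through cis-regulated reporter mRNA in HepG2. Cells dosed 24 h; transcripts quantified by RT-PCR with 6-FAM-labelled products separated by capillary electrophoresis; DMSO serves as negative control.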

[4] = biological target: Hepatocyte nuclear factor 6 (Homo sapiens) (UniProt Q9UBC0); experiment: ATG_HNF6_CIS: Attagene CIS-FACTORIAL HepG2 Assay for human Hepatocyte Nuclear Factor 6 (HNF6) (AID 2282952); conditions: HepG2 Attagene cis-factorial HNF6 reporter transcription; actives raise or lower the signal
Outline: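 HepG2 cells transiently transfected with cis-element-driven multiple reporter transcription units, dosed 24 h; reporter mRNA quantified by RT-PCR, FAM primer extension, HpaI digestion and capillary electrophoresis; bidirectional fit versus DMSO baseline.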

[5] = biological target: Heat shock factor protein 1 (Homo sapiens) (UniProt Q00613); experiment: ATG_HSE_CIS: Attagene CIS-FACTORIAL HepG2 Assay for human Heat Shock Transcription Factor 1 (HSE) (AID 2282953); conditions: HepG2 HSE cis-reporter, Attagene RNA transcription; actives raise or lower the signal
Outline: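 HepG2 cells transiently transfected with multiple reporter transcription units under cis-regulatory promoter control, measuring endogenous transcription factor activity. After 24 h chemical exposure, reporter mRNA quantified by RT-PCR, fluorescent labelling, HpaI digestion and capillary electrophoresis; bidirectional fit versus DMSO.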

[6] = ATG_MRE_CIS: Attagene CIS-FACTORIAL HepG2 Assay for human Metal Responsive Element (MRE) (AID 2282954); conditions: HepG2 MRE cis-reporter transcription, Attagene multiplex; actives raise or lower the signal
Outline: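 HepG2 cells transiently transfected with cis-element-driven reporter units; mRNA measured 24 h after dosing. Reporter transcripts quantified by RT-PCR, FAM labelling, HpaI digestion and capillary electrophoresis; bidirectional fit versus DMSO.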

[7] = ATG_PBREM_CIS: Attagene CIS-FACTORIAL HepG2 Assay for human Phenobarbital-responsive Enhancer Module (PBREM) (AID 2282955); conditions: HepG2 PBREM cis-reporter, Attagene multiplexed transcription; actives raise or lower the signal
Outline: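 Fluorescence of labelled reporter cDNA fragments, resolved by capillary electrophoresis, gives mRNA induction in transfected HepG2 cells treated for 24 h; DMSO serves as negative control and baseline.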

[8] = biological target: Paired box protein Pax-6 (Homo sapiens) (UniProt P26367); experiment: ATG_Pax6_CIS: Attagene CIS-FACTORIAL HepG2 Assay for human Paired Box 6 (PAX6) (AID 2282956); conditions: HepG2 CIS-FACTORIAL PAX6 reporter transcription, RNA readout; actives raise or lower the signal
Outline: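 HepG2 cells transiently transfected with cis-promoter-driven multiplexed reporter units sensing endogenous transcription factor activity; 24 h chemical exposure. Reporter mRNA quantified by RT-PCR, 6-FAM labelling, HpaI digestion and capillary electrophoresis; bidirectional fit versus DMSO baseline.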

[9] = ATG_PXRE_CIS: Attagene CIS-FACTORIAL HepG2 Assay for human Pregnane X Receptor Element (PXRE) (AID 2282957); conditions: HepG2 Attagene CIS-FACTORIAL PXRE reporter, mRNA; actives raise or lower the signal
Outline: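 HepG2 cells transiently transfected with cis-regulated multiple reporter transcription units; endogenous factor activity measured as reporter mRNA 24 h after dosing. RT-PCR, fluorescent primer extension, HpaI digestion, capillary electrophoresis; bidirectional fit versus DMSO baseline.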

[10] = ATG_PPRE_CIS: Attagene CIS-FACTORIAL HepG2 Assay for human Peroxisome Proliferator-activated Response Element (PPRE) (AID 2282958); conditions: HepG2 PPRE cis-element reporter, Attagene transcription factor profiling; actives raise or lower the signal
Outline: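 Cells are first transfected transiently with the multiplexed reporter library, then dosed for 24 h. Total RNA is reverse-transcribed, amplified, fluorescently end-labeled and HpaI-cut before capillary electrophoresis; activity is fitted bidirectionally against DMSO controls.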

[11] = ATG_RORE_CIS: Attagene CIS-FACTORIAL HepG2 Assay for human RAR-related Orphan Receptor Element (RORE) (AID 2282959); conditions: HepG2 Attagene cis-factorial RORE reporter, mRNA; actives raise or lower the signal
Outline: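 Cells were HepG2 carrying transfected cis-regulated reporter constructs, dosed for 24 hours. Total RNA was reverse-transcribed and reporter cDNA amplified, fluorescently labeled and sized by capillary electrophoresis. Activity was fitted bidirectionally relative to DMSO.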

[12] = ATG_Sox_CIS: Attagene CIS-FACTORIAL HepG2 Assay for human SRY-box transcription factor (SOX) (AID 2282960); conditions: HepG2 Attagene cis-factorial SOX reporter, mRNA; actives raise or lower the signal
Outline: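 Transient MRTU transfection of HepG2; 24 h compound incubation; TriZol RNA, oligo(dT) RT, PCR, 6-FAM primer extension, HpaI cut, CE. Bidirectional fit, DMSO = baseline.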

[13] = biological target: Transcription factor Sp1 (Homo sapiens) (UniProt P08047); experiment: ATG_Sp1_CIS: Attagene CIS-FACTORIAL HepG2 Assay for human Specificity Protein 1 (Sp1) (AID 2282961); conditions: HepG2 Sp1 cis-reporter transcription, actives raise or lower the signal
Outline: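 Endogenous Sp1 activity was gauged in human liver HepG2 cells bearing transfected reporter units under a cis-regulating promoter. After 24 h dosing, reporter mRNA was quantified by RT-PCR with capillary electrophoresis, and activity fitted bidirectionally versus DMSO.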

[14] = ATG_SREBP_CIS: Attagene CIS-FACTORIAL HepG2 Assay for human Sterol Regulatory Element Binding (SREBP) (AID 2282962); conditions: HepG2 Attagene cis-factorial SREBP reporter, mRNA; actives raise or lower the signal
Outline: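 HepG2 cells transiently transfected with multiplexed cis-promoter reporter units sensing endogenous transcription factors; reporter mRNA measured 24 h after dosing by RT-PCR, 6-FAM labeling, HpaI digestion and capillary electrophoresis. Bidirectional fit versus DMSO.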

[15] = biological target: Signal transducer and activator of transcription 3 (Homo sapiens) (UniProt P40763); experiment: ATG_STAT3_CIS: Attagene CIS-FACTORIAL HepG2 Assay for human Signal Transducer and Activator of Transcription 3 (STAT3) (AID 2282963); conditions: HepG2, Attagene cis-factorial STAT3 reporter transcription; actives raise or lower the signal
Outline: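 HepG2 cells transiently transfected with multiple cis-element-driven reporter units report endogenous transcription factor activity. After 24 h compound exposure, reporter mRNA is measured by RT-PCR, 6-FAM labelling, HpaI digestion and capillary electrophoresis. Fitted bidirectionally versus DMSO.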

[16] = ATG_TA_CIS: Attagene CIS-FACTORIAL HepG2 Assay for human TA Basal Promoter (AID 2282964); conditions: HepG2 Attagene CIS-factorial TA basal promoter reporter; actives raise or lower the signal
Outline: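 HepG2 cells transiently transfected with multiplexed cis-promoter reporter units, dosed 24 h. Reporter mRNA measured by RT-PCR, 6-FAM labelling, HpaI digestion and capillary electrophoresis; bidirectional fit versus DMSO baseline, serving as background control.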

[17] = ATG_TCF_b_cat_CIS: Attagene CIS-FACTORIAL HepG2 Assay for human T-Cell-Factor with beta-catenin (TCF/b-cat) (AID 2282965); conditions: HepG2 TCF/beta-catenin cis-reporter transcription, actives raise or lower the signal
Outline: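 Cells of the HepG2 line carry transiently transfected reporter units whose promoters respond to endogenous factors. Twenty-four hours post-dosing, reporter mRNA induction is measured by fluorescent RT-PCR and capillary electrophoresis, with DMSO as baseline.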

[18] = ATG_TAL_CIS: Attagene CIS-FACTORIAL HepG2 Assay for human TAL Basal Promoter (AID 2282966); conditions: HepG2 Attagene cis-factorial TAL promoter reporter; actives raise or lower the signal;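 note: background control endpoint measuring basal TAL promoter reporter mRNA not a specific factor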
Outline: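 HepG2 cells were transiently transfected with promoter-driven multiplexed reporter units and dosed for 24 h. Reporter mRNA was measured by RT-PCR with capillary electrophoresis fluorescence; bidirectional fits used DMSO as baseline, serving as a background control.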

[19] = ATG_TGFb_CIS: Attagene CIS-FACTORIAL HepG2 Assay for human Transforming Growth Factor (TGF) (AID 2282967); conditions: HepG2 Attagene CIS TGFb reporter, mRNA transcription; actives raise or lower the signal
Outline: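 HepG2 cells transiently transfected with cis-promoter-driven multiplexed reporter units; 24 h compound exposure. Reporter mRNA measured by RT-PCR, 6-FAM labeling, HpaI digestion and capillary electrophoresis; bidirectional fit versus DMSO baseline.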

[20] = ATG_VDRE_CIS: Attagene CIS-FACTORIAL HepG2 Assay for human Vitamin D Receptor Element (VDRE) (AID 2282968); conditions: HepG2 VDRE cis-reporter transcription, actives raise or lower the signal
Outline: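 Transiently transfected HepG2 cells carrying cis-regulated reporter transcription units were exposed for 24 h. Reporter mRNA was measured by RT-PCR with fluorescent labelling and capillary electrophoresis, and fitted in both directions against DMSO.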

Measured: AC50

Hepatocyte nuclear factor 6 (Homo sapiens), sequence (Q9UBC0 whole entry, looked up): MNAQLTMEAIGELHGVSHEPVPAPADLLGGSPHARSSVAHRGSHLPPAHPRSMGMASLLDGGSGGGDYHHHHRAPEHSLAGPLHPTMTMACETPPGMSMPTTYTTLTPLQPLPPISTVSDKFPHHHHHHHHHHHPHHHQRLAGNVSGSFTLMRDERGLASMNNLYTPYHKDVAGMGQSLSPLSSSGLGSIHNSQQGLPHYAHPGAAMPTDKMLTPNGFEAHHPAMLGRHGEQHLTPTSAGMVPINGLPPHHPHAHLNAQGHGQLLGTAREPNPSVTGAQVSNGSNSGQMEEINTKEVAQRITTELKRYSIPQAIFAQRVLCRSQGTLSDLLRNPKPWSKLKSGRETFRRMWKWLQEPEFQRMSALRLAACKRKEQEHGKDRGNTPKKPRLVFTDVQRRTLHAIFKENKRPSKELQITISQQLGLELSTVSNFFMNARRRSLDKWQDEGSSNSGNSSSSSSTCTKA
Heat shock factor protein 1 (Homo sapiens), sequence (Q00613 whole entry, looked up): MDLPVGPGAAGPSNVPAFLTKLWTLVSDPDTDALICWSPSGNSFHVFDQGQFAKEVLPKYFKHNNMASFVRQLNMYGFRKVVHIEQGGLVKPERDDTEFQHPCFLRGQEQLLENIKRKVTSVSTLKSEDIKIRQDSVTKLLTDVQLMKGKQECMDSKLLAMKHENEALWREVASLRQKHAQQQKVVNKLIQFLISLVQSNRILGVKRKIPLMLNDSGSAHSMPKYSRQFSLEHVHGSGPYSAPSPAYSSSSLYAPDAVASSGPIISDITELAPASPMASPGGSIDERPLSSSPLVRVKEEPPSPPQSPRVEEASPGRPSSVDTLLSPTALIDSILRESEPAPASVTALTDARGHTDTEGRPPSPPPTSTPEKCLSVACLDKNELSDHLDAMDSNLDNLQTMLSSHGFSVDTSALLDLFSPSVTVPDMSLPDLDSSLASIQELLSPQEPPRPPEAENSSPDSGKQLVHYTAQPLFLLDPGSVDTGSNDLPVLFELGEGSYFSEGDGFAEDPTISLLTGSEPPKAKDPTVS
Paired box protein Pax-6 (Homo sapiens), sequence (P26367 whole entry, looked up): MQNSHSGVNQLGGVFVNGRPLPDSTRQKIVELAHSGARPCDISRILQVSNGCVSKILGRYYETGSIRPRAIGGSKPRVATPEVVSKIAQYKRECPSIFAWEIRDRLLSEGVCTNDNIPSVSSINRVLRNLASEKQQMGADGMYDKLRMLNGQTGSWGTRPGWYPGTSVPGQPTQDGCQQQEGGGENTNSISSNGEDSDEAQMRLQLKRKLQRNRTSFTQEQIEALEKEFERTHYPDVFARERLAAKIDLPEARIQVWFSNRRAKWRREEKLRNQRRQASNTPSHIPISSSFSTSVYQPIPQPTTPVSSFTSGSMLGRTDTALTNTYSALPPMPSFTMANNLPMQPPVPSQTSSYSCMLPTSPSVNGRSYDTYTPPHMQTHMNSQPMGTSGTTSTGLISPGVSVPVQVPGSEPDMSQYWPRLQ
Hypoxia-inducible factor 1-alpha (Homo sapiens), sequence (Q16665 whole entry, looked up): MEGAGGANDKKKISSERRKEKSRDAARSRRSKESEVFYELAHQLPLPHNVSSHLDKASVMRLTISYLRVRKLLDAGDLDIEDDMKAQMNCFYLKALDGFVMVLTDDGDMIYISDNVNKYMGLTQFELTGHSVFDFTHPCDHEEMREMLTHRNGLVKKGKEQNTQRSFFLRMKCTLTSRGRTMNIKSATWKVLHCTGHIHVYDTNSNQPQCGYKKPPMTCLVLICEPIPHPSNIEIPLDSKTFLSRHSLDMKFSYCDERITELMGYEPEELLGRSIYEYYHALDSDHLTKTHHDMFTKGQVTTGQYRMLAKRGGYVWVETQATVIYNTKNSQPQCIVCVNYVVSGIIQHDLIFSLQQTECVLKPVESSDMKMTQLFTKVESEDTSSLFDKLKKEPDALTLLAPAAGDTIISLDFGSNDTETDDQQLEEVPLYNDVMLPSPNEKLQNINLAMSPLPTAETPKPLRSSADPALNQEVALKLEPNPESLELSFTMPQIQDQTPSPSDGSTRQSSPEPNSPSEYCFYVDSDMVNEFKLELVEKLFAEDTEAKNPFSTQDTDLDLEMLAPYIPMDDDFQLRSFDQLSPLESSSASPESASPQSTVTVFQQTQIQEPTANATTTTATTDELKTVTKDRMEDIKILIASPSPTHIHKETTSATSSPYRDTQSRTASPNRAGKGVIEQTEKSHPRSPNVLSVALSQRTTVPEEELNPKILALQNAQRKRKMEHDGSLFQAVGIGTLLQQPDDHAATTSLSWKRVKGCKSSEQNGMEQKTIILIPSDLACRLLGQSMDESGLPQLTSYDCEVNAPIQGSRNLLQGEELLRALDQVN
Transcription factor Sp1 (Homo sapiens), sequence (P08047 whole entry, looked up): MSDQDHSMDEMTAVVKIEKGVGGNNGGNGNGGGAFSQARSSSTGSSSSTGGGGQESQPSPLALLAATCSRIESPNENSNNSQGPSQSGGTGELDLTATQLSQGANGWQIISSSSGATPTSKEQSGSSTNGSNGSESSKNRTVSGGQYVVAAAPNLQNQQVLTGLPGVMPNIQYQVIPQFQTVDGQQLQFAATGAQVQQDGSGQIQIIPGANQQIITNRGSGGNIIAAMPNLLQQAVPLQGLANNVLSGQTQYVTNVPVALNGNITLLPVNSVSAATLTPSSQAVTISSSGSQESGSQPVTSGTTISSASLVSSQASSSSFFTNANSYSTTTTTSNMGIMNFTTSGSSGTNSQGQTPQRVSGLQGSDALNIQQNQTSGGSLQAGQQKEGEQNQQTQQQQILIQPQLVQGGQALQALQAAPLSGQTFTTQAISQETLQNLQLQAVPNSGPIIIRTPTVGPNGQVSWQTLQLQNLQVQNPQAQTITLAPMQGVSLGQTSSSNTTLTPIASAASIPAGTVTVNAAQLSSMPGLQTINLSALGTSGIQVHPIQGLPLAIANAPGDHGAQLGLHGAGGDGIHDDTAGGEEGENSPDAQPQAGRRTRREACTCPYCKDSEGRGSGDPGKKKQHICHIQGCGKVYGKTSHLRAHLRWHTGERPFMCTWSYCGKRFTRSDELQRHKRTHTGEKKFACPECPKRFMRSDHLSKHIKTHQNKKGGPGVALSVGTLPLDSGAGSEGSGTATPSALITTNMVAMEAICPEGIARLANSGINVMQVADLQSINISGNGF
Signal transducer and activator of transcription 3 (Homo sapiens), sequence (P40763 whole entry, looked up): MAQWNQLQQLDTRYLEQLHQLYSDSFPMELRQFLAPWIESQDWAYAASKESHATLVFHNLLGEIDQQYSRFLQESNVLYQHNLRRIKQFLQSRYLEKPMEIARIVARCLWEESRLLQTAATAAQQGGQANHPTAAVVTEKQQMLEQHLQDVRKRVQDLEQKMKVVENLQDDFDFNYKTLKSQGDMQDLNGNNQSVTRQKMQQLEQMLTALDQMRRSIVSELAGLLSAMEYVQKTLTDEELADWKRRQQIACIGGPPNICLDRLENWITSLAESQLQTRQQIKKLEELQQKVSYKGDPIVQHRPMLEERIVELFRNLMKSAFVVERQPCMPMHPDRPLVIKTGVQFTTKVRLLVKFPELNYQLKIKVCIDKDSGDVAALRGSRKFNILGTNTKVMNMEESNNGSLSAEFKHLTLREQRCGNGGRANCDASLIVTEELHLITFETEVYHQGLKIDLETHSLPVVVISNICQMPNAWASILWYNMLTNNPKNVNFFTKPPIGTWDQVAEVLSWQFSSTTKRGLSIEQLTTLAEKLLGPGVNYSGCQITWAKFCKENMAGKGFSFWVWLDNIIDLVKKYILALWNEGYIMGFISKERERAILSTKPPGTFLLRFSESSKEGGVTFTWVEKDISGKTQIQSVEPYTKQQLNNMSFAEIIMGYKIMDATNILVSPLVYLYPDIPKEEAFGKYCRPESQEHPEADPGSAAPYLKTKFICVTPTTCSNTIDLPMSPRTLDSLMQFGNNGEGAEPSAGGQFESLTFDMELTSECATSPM

COC(=O)C(F)(F)C(F)(F)C(F)(F)F
inactive: all assays above

c1cc2cccc3c4cccc5cccc(c(c1)c23)c54
not listed: [19]
inactive: all other assays above

NC(=NCCCCCCN=C(N)/N=C(\N)Nc1ccc(Cl)cc1)/N=C(\N)Nc1ccc(Cl)cc1
active: [1] 23.4 µM and 23.8 µM | [4] 25.7 µM | [6] 2.62 µM and 2.68 µM and 1.87 µM | [7] 4.31 µM | [12] 22.1 µM and 25.5 µM | [13] 159 µM and 23.3 µM | [14] 23.3 µM | [17] 23 µM and 25.4 µM | [19] 0.0763 µM
inactive: [1] | [2] | [3] | [4] | [5] | [7] | [8] | [9] | [12] | [13] | [14] | [15] | [16] | [17] | [19]

CC(C)C=O
active: [3] 157 µM | [9] 61.9 µM and 34.9 µM
inactive: [1] | [2] | [3] | [4] | [6] | [7] | [8] | [10] | [11] | [12] | [13] | [14] | [15] | [16] | [17] | [18] | [19] | [20]

CCCCCCCCC(C)=O
not listed: [19]
inactive: all other assays above

CC1CCC(C(=O)O)CC1 (configuration not stated)
inactive: all assays above
